Experimental data: PubChem BioAssay AID1159580 (chemical genetic matrix, 2015)
Out of some 5,500 compounds screened, about 2,000 (36%) were called active. About 18% were inconclusive and are not listed. No stated cut-off is given here; in the data, active means normalized growth mostly below about 0.91 (no sharp cut-off); inconclusive means no clear call, values can overlap the other calls; inactive means mostly above about 0.92. Some of the results follow.

Experiment: chemical genetic growth profiling, strain panel (AID 1159580);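 further: tested at 20 µM; growth read once vehicle control cultures reached saturation at 30 °C; 1 = growth at the plate median or of vehicle wells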
Conditions: growth OD

Measured: normalized growth

O=C1NC(=O)C(=O)C(=O)N1
inactive: S. cerevisiae deletion strains, locus YJR075W, strain HOC1, stronger effect = lower value 1.04 | S. cerevisiae deletion strains, locus YKL009W, strain mrt4, stronger effect = lower value 0.992 | S. cerevisiae deletion strains, locus YKL068W, stronger effect = lower value 0.997 | S. cerevisiae deletion strains, locus YKL085W, strain MDH1 (second series), stronger effect = lower value 1 | S. cerevisiae deletion strains, locus YKL085W, strain MDH1, stronger effect = lower value 1 | S. cerevisiae deletion strains, locus YKL160W, strain elf1, stronger effect = lower value 0.989 | S. cerevisiae deletion strains, locus YKL190W, strain CNB1, stronger effect = lower value 1.01 | S. cerevisiae deletion strains, locus YKR001C, strain vps1, stronger effect = lower value 0.994 | S. cerevisiae deletion strains, locus YKR026C, strain gcn3, stronger effect = lower value 0.992 | S. cerevisiae deletion strains, locus YKR091W, strain srl3, stronger effect = lower value 0.989 | S. cerevisiae deletion strains, locus YLL001W, strain dnm1, stronger effect = lower value 0.994 | S. cerevisiae deletion strains, locus YLL026W, stronger effect = lower value 0.998 | S. cerevisiae deletion strains, locus YLL041C, strain sdh2, stronger effect = lower value 1 | S. cerevisiae deletion strains, locus YLR027C, strain aat2, stronger effect = lower value 1 | S. cerevisiae deletion strains, locus YLR039C, strain RIC1, stronger effect = lower value 1.04 | S. cerevisiae deletion strains, locus YLR058C, strain SHM2, stronger effect = lower value 1.02 | S. cerevisiae deletion strains, locus YLR102C, strain apc9, stronger effect = lower value 0.987 | S. cerevisiae deletion strains, locus YLR113W, strain HOG1, stronger effect = lower value 0.967 | S. cerevisiae deletion strains, locus YLR221C, strain rsa3, stronger effect = lower value 0.99 | S. cerevisiae deletion strains, locus YLR258W, strain gsy2, stronger effect = lower value 1.01 | S. cerevisiae deletion strains, locus YLR262C, strain YPT6 (second series), stronger effect = lower value 0.989 | S. cerevisiae deletion strains, locus YLR262C, strain YPT6, stronger effect = lower value 1.04 | S. cerevisiae deletion strains, locus YLR268W, strain sec22, stronger effect = lower value 0.968 | S. cerevisiae deletion strains, locus YLR320W, strain mms22, stronger effect = lower value 0.994 | S. cerevisiae deletion strains, locus YLR330W, strain CHS5, stronger effect = lower value 1.01 | S. cerevisiae deletion strains, locus YLR342W, strain FKS1 (second series), stronger effect = lower value 1.05 | S. cerevisiae deletion strains, locus YLR342W, strain FKS1, stronger effect = lower value 0.975 | S. cerevisiae deletion strains, locus YLR357W, strain rsc2, stronger effect = lower value 0.952 | S. cerevisiae deletion strains, locus YLR370C, strain arc18, stronger effect = lower value 0.982 | S. cerevisiae deletion strains, locus YLR371W, strain rom2, stronger effect = lower value 0.978 | S. cerevisiae deletion strains, locus YLR384C, strain iki3, stronger effect = lower value 0.99 | S. cerevisiae deletion strains, locus YLR418C, strain cdc73, stronger effect = lower value 0.991 | S. cerevisiae deletion strains, locus YML016C, strain PPZ1, stronger effect = lower value 1.01 | S. cerevisiae deletion strains, locus YML032C, strain rad52, stronger effect = lower value 0.976 | S. cerevisiae deletion strains, locus YML120C, strain ndi1, stronger effect = lower value 0.99 | S. cerevisiae deletion strains, locus YML124C, strain tub3, stronger effect = lower value 0.993 | S. cerevisiae deletion strains, locus YMR058W, strain fet3, stronger effect = lower value 0.999 | S. cerevisiae deletion strains, locus YMR078C, strain ctf18, stronger effect = lower value 0.98 | S. cerevisiae deletion strains, locus YMR125W, strain sto1, stronger effect = lower value 0.982 | S. cerevisiae deletion strains, locus YMR129W, stronger effect = lower value 0.982 | S. cerevisiae deletion strains, locus YMR205C, strain PFK2, stronger effect = lower value 1 | S. cerevisiae deletion strains, locus YMR223W, strain ubp8, stronger effect = lower value 1.01 | S. cerevisiae deletion strains, locus YMR231W, strain pep5, stronger effect = lower value 0.98 | S. cerevisiae deletion strains, locus YMR263W, strain SAP30, stronger effect = lower value 1.01 | S. cerevisiae deletion strains, locus YMR307W, strain GAS1, stronger effect = lower value 1.03 | S. cerevisiae deletion strains, locus YNL067W, strain RPL9B, stronger effect = lower value 1.01 | S. cerevisiae deletion strains, locus YNL071W, strain lat1, stronger effect = lower value 0.988 | S. cerevisiae deletion strains, locus YNL128W, strain TEP1, stronger effect = lower value 1.02 | S. cerevisiae deletion strains, locus YNL153C, strain GIM3, stronger effect = lower value 1.02 | S. cerevisiae deletion strains, locus YNL183C, strain NPR1, stronger effect = lower value 0.912 | S. cerevisiae deletion strains, locus YNL209W, strain ssb2, stronger effect = lower value 0.985 | S. cerevisiae deletion strains, locus YNL233W, strain BNI4, stronger effect = lower value 1.01 | S. cerevisiae deletion strains, locus YNL248C, strain rpa49, stronger effect = lower value 0.996 | S. cerevisiae deletion strains, locus YNL250W, strain rad50, stronger effect = lower value 0.995 | S. cerevisiae deletion strains, locus YNL271C, strain bni1, stronger effect = lower value 0.995 | S. cerevisiae deletion strains, locus YNL298W, strain CLA4, stronger effect = lower value 0.999 | S. cerevisiae deletion strains, locus YNL307C, strain MCK1, stronger effect = lower value 1.01 | S. cerevisiae deletion strains, locus YNL322C, strain KRE1 (second series), stronger effect = lower value 0.989 | S. cerevisiae deletion strains, locus YNL322C, strain KRE1, stronger effect = lower value 1.01 | S. cerevisiae deletion strains, locus YNR049C, strain mso1, stronger effect = lower value 0.988 | S. cerevisiae deletion strains, locus YNR052C, strain pop2, stronger effect = lower value 0.971 | S. cerevisiae deletion strains, locus YOL006C, strain TOP1, stronger effect = lower value 1.1 | S. cerevisiae deletion strains, locus YOL012C, strain htz1 0.951 | S. cerevisiae deletion strains, locus YOL147C, strain pex11, stronger effect = lower value 0.998 | S. cerevisiae deletion strains, locus YOR001W, strain rrp6, stronger effect = lower value 0.969 | S. cerevisiae deletion strains, locus YOR061W, strain CKA2, stronger effect = lower value 1.01 | S. cerevisiae deletion strains, locus YOR069W, strain VPS5, stronger effect = lower value 1.01 | S. cerevisiae deletion strains, locus YOR070C, strain gyp1, stronger effect = lower value 0.984 | S. cerevisiae deletion strains, locus YOR080W, strain dia2, stronger effect = lower value 0.99 | S. cerevisiae deletion strains, locus YOR083W, strain WHI5, stronger effect = lower value 0.996 | S. cerevisiae deletion strains, locus YOR106W, strain vam3, stronger effect = lower value 0.99 | S. cerevisiae deletion strains, locus YOR136W, strain idh2, stronger effect = lower value 0.996 | S. cerevisiae deletion strains, locus YOR144C, strain elg1, stronger effect = lower value 0.987 | S. cerevisiae deletion strains, locus YOR184W, strain ser1, stronger effect = lower value 0.997 | S. cerevisiae deletion strains, locus YOR231W, strain MKK1, stronger effect = lower value 0.964 | S. cerevisiae deletion strains, locus YOR265W, strain rbl2, stronger effect = lower value 1.01 | S. cerevisiae deletion strains, locus YOR270C, strain vph1, stronger effect = lower value 1.07 | S. cerevisiae deletion strains, locus YOR290C, strain snf2, stronger effect = lower value 0.983 | S. cerevisiae deletion strains, locus YOR316C, strain cot1, stronger effect = lower value 0.987 | S. cerevisiae deletion strains, locus YPL051W, strain arl3, stronger effect = lower value 1.01 | S. cerevisiae deletion strains, locus YPL055C, strain LGE1, stronger effect = lower value 1.04 | S. cerevisiae deletion strains, locus YPL078C, strain atp4, stronger effect = lower value 0.987 | S. cerevisiae deletion strains, locus YPL106C, strain sse1, stronger effect = lower value 0.99 | S. cerevisiae deletion strains, locus YPL240C, strain hsp82, stronger effect = lower value 0.995 | S. cerevisiae deletion strains, locus YPL241C, strain CIN2, stronger effect = lower value 1.01 | S. cerevisiae deletion strains, locus YPL256C, strain CLN2, stronger effect = lower value 0.955 | S. cerevisiae deletion strains, locus YPR119W, strain clb2, stronger effect = lower value 0.983 | S. cerevisiae deletion strains, locus YPR141C, strain kar3, stronger effect = lower value 0.994 | S. cerevisiae deletion strains, locus YPR163C, strain tif3, stronger effect = lower value 0.987 | S. cerevisiae deletion strains, locus YPR167C, strain met16, stronger effect = lower value 0.986 | S. cerevisiae deletion strains, strain wtn01, stronger effect = lower value 0.98 | S. cerevisiae strains, strain wild type, stronger effect = lower value 1.02
